Test results as given in PMC5540273 (PLoS ONE, 2017).

Key:
Conditions in all cases: concentration: 1 μM, replicates: in singlicate; n = 1
ADCK4 = system: ADCK4
AKT1 = system: AKT1
AKT2 = system: AKT2
AKT3 = system: AKT3
ALK = system: ALK
AMPK-alpha1 = system: T1, AMPK-alpha1
T1 construct: gene PRKAA1

AMPK-alpha2 = system: T2, AMPK-alpha2
T2 construct: gene PRKAA2

ANKK1 = system: ANKK1
ARK5 = system: T3, ARK5
T3 construct: gene NUAK1

ASK1 = system: T4, ASK1
T4 construct: gene MAP3K5
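Also: KINOMEscan kinase panel screen.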

| SMILES | %Inh (ADCK4) | %Inh (AKT1) | %Inh (AKT2) | %Inh (AKT3) | %Inh (ALK) | %Inh (AMPK-alpha1) | %Inh (AMPK-alpha2) | %Inh (ANKK1) | %Inh (ARK5) | %Inh (ASK1) |
| --- | --- | --- | --- | --- | --- | --- | --- | --- | --- | --- |
| COc1ccc(CNC(=O)NC2CCN(c3ccnc(Nc4ccc(F)cc4)n3)CC2)cc1 [GSK1379788] | 49% | 0% | 0% | 0% | 20% | 0% | 0% | 0% | 5% | 0% |
| COc1cccc(-c2ccc3c(NC(=O)C4CC4)n[nH]c3n2)c1 [SB-710903] | 48% | 0% | 0% | 0% | 29% | 0% | 13% | 0% | 0% | 12% |
| CCS(=O)(=O)c1ccc(OC)c(Nc2nccc(-c3c(-c4cccc(NC(=O)c5c(F)cccc5F)c4)nn4ncccc34)n2)c1 [GSK326180] | 18% | 0% | 15% | 0% | 25% | 2% | 27% | 0% | 18% | 20% |
| CN1CCN(Cc2cccc(-c3ccc4c(Nc5ccc(Oc6ccccc6)cc5)ccnc4c3)c2)CC1 [GW578342] | 9% | 0% | 11% | 0% | 23% | 8% | 0% | 6% | 0% | 0% |
| CC(=O)N1CCN(c2ccc(Nc3nccc(-c4sc(C(C)C)nc4-c4cccc(NS(=O)(=O)c5cccc(Cl)c5)c4)n3)cn2)CC1 [GSK1660437] | 72% | 0% | 5% | 0% | 7% | 48% | 75% | 7% | 0% | 0% |
| CN1CCN(CCCNc2nccc(-c3c(-c4ccc(F)cc4)nn4cc(C(F)(F)F)ccc34)n2)CC1 [GW621581] | 97.1% | 0% | 0% | 0% | 9% | 0% | 19% | 0% | 21% | 6% |
| O=C(Nc1cccc(Oc2ccc3nc(NC(=O)C4CC4)cn3n2)c1)c1ccccc1C(F)(F)F | 12% | 0% | 0% | 0% | 22% | 0% | 3% | 1% | 0% | 0% |
| Cn1cc(-c2ccc3c(c2)CCN3C(=O)Cc2cccc(F)c2)c2c(N)ncnc21 [GSK2603358] | 35% | 0% | 9% | 0% | 20% | 7% | 22% | 0% | 17% | 11% |
| CCCCc1nn2ncccc2c1-c1ccnc(Nc2ccc(N3CCN(C)CC3)cc2)n1 [GW684941] | 93.1% | 0% | 0% | 0% | 72% | 5% | 9% | 0% | 62% | 0% |
| CCc1ccc(-c2ccc3c(c2)-c2c(cnn2C)S(=O)(=O)N3C)cc1 | 0% | 0% | 0% | 0% | 0% | 0% | 0% | 0% | 0% | 0% |
| NCCCC(NC(=O)c1cc(Br)c(-c2ccnc3[nH]ccc23)s1)c1ccccc1.O=C(O)C(F)(F)F.O=C(O)C(F)(F)F (centres unmarked) [GSK1287544] | 38% | 89% | 52% | 91.8% | 32% | 17% | 35% | 0% | 54% | 0% |
| Cc1ccc(F)c(C(=O)Nc2cccc(-c3nn4ccccc4c3-c3ccnc(Nc4cccc(F)c4)n3)c2)c1F [GSK361061] | 37% | 0% | 7% | 0% | 7% | 8% | 17% | 33% | 20% | 2% |
| CC(C)(C)c1ccc2nccc(Nc3cccc(O)c3)c2c1 [GW856795] | 41% | 0% | 0% | 0% | 39% | 0% | 0% | 0% | 0% | 0% |
| COc1cccc(C(=O)Nc2cccc(Oc3ccc4nc(NC(=O)C5CC5)cn4n3)c2)c1 | 39% | 19% | 0% | 3% | 0% | 23% | 0% | 0% | 0% | 7% |
| COc1ccc(Nc2nccc(N3CCC(NC(=O)Nc4cccc(OC)c4)C3)n2)cc1 (centres unmarked) [GSK1379742] | 14% | 0% | 0% | 0% | 25% | 1% | 0% | 0% | 25% | 5% |
| Oc1cc(Nc2ccnc3cc(I)ccc23)ccc1F [GW552771] | 38% | 0% | 16% | 0% | 34% | 15% | 1% | 0% | 18% | 0% |

| SMILES | %Inh (ADCK4) | %Inh (AKT1) | %Inh (AKT2) | %Inh (AKT3) | %Inh (ALK) | %Inh (AMPK-alpha1) | %Inh (AMPK-alpha2) | %Inh (ANKK1) | %Inh (ARK5) | %Inh (ASK1) |
| --- | --- | --- | --- | --- | --- | --- | --- | --- | --- | --- |
| COc1cc(Nc2nccc(N3CCC(NC(=O)Nc4cccc(C(C)=O)c4)C3)n2)cc(OC)c1OC (centres unmarked) [GSK1379753] | 55% | 0% | 0% | 0% | 44% | 0% | 0% | 41% | 27% | 0% |
| Cc1ccc(S(=O)(=O)Nc2ccc(Nc3nccc(Nc4cccc5[nH]ncc45)n3)cc2)cc1 [GSK581271] | 87% | 0% | 0% | 0% | 24% | 0% | 0% | 0% | 5% | 0% |
| O=C(Nc1cccc(-c2nn3ccccc3c2-c2ccnc(Nc3cccc(F)c3)n2)c1)c1c(F)ccc(F)c1Cl [GSK357952] | 0% | 0% | 9% | 0% | 0% | 20% | 21% | 2% | 0% | 1% |
| Cl.Cl.NCC(C(=O)Nc1cc(Br)c(-c2ccnc3[nH]ccc23)s1)c1ccccc1 (centres unmarked) [GSK1269851] | 95.7% | 61% | 25% | 66% | 39% | 0% | 0% | 0% | 0% | 0% |
| Nc1ncc(-c2ccc3nccc(-c4ccncc4)c3c2)cc1S(=O)(=O)N1CCOCC1 [GSK1627798] | 24% | 0% | 12% | 0% | 30% | 0% | 0% | 5% | 0% | 0% |
| Cn1cc(-c2[nH]c3cc(NC(=O)[C@H](N)C4CCCCC4)cc4c3c2C=NNC4=O)cn1 | 0% | 60% | 45% | 36% | 91.3% | 94.1% | 81% | 95.7% | 92.2% | 0% |
| COc1cccc(C2=C(Nc3ccc(Cl)c(C(=O)O)c3)C(=O)NC2=O)c1 [SB-390769] | 22% | 0% | 0% | 0% | 36% | 6% | 2% | 99.4% | 24% | 12% |
| Cl.c1ccc(-c2ccc3c(Nc4ccc5[nH]ccc5c4)ccnc3c2)nc1 [GW440138] | 38% | 0% | 0% | 0% | 25% | 0% | 0% | 11% | 4% | 0% |
| CN(C)S(=O)(=O)c1cc(-c2ccc3nccc(-c4cccc(S(N)(=O)=O)c4)c3c2)cnc1N [GSK1669921] | 0% | 0% | 5% | 0% | 30% | 3% | 0% | 5% | 11% | 0% |
| Cn1cc(-c2ccc3c(c2)CCN3C(=O)Cc2cccc(Cl)c2)c2c(N)ncnc21 [GSK2606590] | 1% | 0% | 10% | 0% | 30% | 4% | 20% | 0% | 13% | 9% |
| O=c1[nH]cc(-c2ccc(N3CCOCC3)cc2)c2sc(-c3cn[nH]c3)cc12 [GSK2276055] | 0% | 0% | 16% | 0% | 4% | 0% | 0% | 21% | 18% | 0% |
| COc1cc(Nc2ncc3c(C)nc(-c4cc5ccccc5[nH]4)n3n2)cc(OC)c1OC [GW869516] | 3% | 8% | 0% | 0% | 0% | 89% | 61% | 0% | 0% | 0% |
| COc1cc(Nc2nccc(-c3c(-c4cccc(NC(=O)c5c(F)cccc5F)c4)nn4ncccc34)n2)cc(OC)c1OC [GSK327238] | 93.7% | 0% | 11% | 17% | 20% | 9% | 48% | 29% | 97.4% | 0% |
| C[C@@H]1CC[C@@H](C(=O)Nc2ccccc2)CN1c1cc(-c2ccc3c(N)n[nH]c3c2)nc(N)n1 [GSK2286062] | 14% | 0% | 7% | 0% | 0% | 13% | 0% | 3% | 19% | 0% |
| COc1cc(Nc2nccc(N3CCC(NC(=O)c4cc5ccccc5s4)C3)n2)cc(OC)c1OC (centres unmarked) [GSK1379760] | 26% | 1% | 8% | 0% | 19% | 45% | 30% | 12% | 17% | 20% |
| Nc1ncc(-c2cccnc2)c2scc(-c3ccc4c(c3)CCN4C(=O)Cc3ccccc3)c12 [GSK683281] | 32% | 0% | 21% | 0% | 29% | 97.4% | 20% | 19% | 32% | 22% |
